High-throughput results as filed in PubChem.
HT1080 IDH1KD tx = toxicity to HT-1080 IDH1 knockdown cells (counter line); HT-1080 IDH1 knockdown viability, ATP luminescence, 48 h; Potency, µM (titrated, usually from 46.1 µM), hits mostly cytotoxic; hit rate 2% among 360,000
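Cytotoxicity counter-line: IDH1KD HT-1080, 48 h, CellTiter-Glo. Curves classed by r2, magnitude and activity.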
DT40 TDP1 no CPT = qHTS for Inhibitors of human tyrosyl-DNA phosphodiesterase 1 (TDP1): qHTS in cells in absence of CPT | DT40 Tdp1-/- hTDP1 cells, no CPT, ATP luminescence, 48 h | Potency, µM (titrated, usually from 46.2 µM), most hits filed as inhibitors | hit rate 15% among 420,000 | AID 686978, 2013; note: nearly all actives have a fitted effect of over 55% in size
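Seeded 400 DT40-hTDP1 cells/well (vehicle DMSO, no 20 nM CPT); pinned compounds; ≥48 hr at 37 °C; CellTiter-Glo luminescence as viability measure.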
TDP1 cell CPT = growth inhibition of DT40 Tdp1-/-;hTDP1 cells with camptothecin (screen for TDP1 inhibitors) | hit rate 12% among 420,000 | AID 686979 | chicken DT40 Tdp1-/-;hTDP1 cells + 20 nM CPT, ATP luminescence, 48 h | Potency, µM (titrated, usually from 46.2 µM), most hits filed as inhibitors; note: nearly all actives have a fitted effect of over 55% in size
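Chicken DT40 Tdp1-/- cells complemented with human TDP1, 400 cells/well, exposed to compounds plus 20 nM camptothecin for at least 48 h at 37 C; viability read as ATP content by CellTiter-Glo luminescence.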
HT1080NT lethal = kills 2HG-producing HT-1080-NT fibrosarcoma cells; hit rate 1.6% among 360,000; HT-1080-NT fibrosarcoma viability, CellTiter-Glo ATP luminescence, 48 h; AID 686970; Potency, µM (titrated, usually from 46.1 µM), actives largely listed as cytotoxic;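 note: NT is the 2HG producing partner of a matched IDH1 knockdown line; nearly all actives have a fitted effect of over 55% in size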
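A 48-hour cytotoxicity screen used HT-1080-NT cells plated 2 hours before compound delivery. ATP-based CellTiter-Glo luminescence measured viability, normalized to DMSO and no-cell controls.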
KB-V1 cytotox = KB-V1 MDR subline cytotoxicity; Potency, µM (series often up to 46.1 µM), most hits filed as cytotoxic; AID 1347076; KB-V1 MDR cells viability, CellTiter-Glo, 72 h; hit rate 3.4% among 400,000; note: nearly all actives have a fitted effect of over 60% in size
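Potencies derive from concentration-effect curves fitted to normalized luminescence (CellTiter-Glo) of KB-V1 cells treated for 72 h at 37 degrees C in phenol-red-free DMEM containing 10% FBS.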
KB-3-1 cytotox = kills parental KB-3-1 adenocarcinoma cells. KB-3-1 viability, CellTiter-Glo ATP luminescence, 72 h. Potency, µM (series often up to 46.1 µM), usual class: cytotoxic. hit rate 1.4% among 400,000; note: nearly all actives have a fitted effect of over 60% in size
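Cytotoxicity measured as CellTiter-Glo luminescence after 72 h at 37 C. Compound titrations were pinned onto drug-naive KB-3-1 parental adenocarcinoma cells grown in DMEM with 10% FBS, and normalized data fitted to concentration-response curves.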
Hits are given with their value; n = inactive; u = inconclusive; x = not tested or not shown; [ ] = another dose, or the depositor's remark. The list is not random: actives were taken first. Their share in the collection is about 19%. Calls come from the whole dose curve; as a rule, active = well fitted curve in the direction sought with a large enough effect; inconclusive = small, poorly fitted or top-dose-only effect, or another doubt; inactive = no such curve, though single readings can be large; an effect the other way counts as inactive or inconclusive.

SMILES | HT1080 IDH1KD tx | DT40 TDP1 no CPT | TDP1 cell CPT | HT1080NT lethal | KB-V1 cytotox | KB-3-1 cytotox
Cc1ccc(S(=O)(=O)N(C)c2ccc(OCc3cccc(C)c3)cc2)cc1 | n | 18.4µM | u | n | n | n
NCCN1CCN(CC(=O)N2c3ccccc3C(=O)Nc3cccnc32)CC1 | x | x | x | x | n | n
Cc1nnc(NCCc2ccccc2)c2ccccc12 | n | 23µM | u | n | n | n
CC1=C(C(=O)N2CCCCC2)C(c2ccc(Cl)cc2)n2c(nc3ccccc32)N1 (configuration not stated) | x | u | u | x | n | n
CCOC(=O)c1c(C)[nH]c(C)c1S(=O)(=O)N1CCC(C(=O)NCc2cccc(OC)c2)CC1 | x | n | n | x | n | n
O=C(N/N=C/c1ccccn1)c1cc(-c2ccccc2)nc2ccccc12 | n | 16.4µM | u | n | n | n
COc1ccc(N=C2C(=O)N3c4c(cccc42)C(C)=CC3(C)C)cc1 | n | 2.6µM | 5.2µM | n | u | n
Nn1cc(-c2ccccc2)nc1SCC(=O)NCC(F)(F)F | n | n | n | n | n | n
Cc1ccccc1N1C(=O)C2C3C=CC(C2C1=O)N(C)C3=O (configuration not stated) | n | n | n | n | n | n
CN(C)S(=O)(=O)c1cccc(NC(=O)C2CCN(S(=O)(=O)c3cccs3)CC2)c1 | n | u | u | n | n | n
CN1CCN(CCC(=O)N2c3ccccc3Sc3ccc(Cl)cc32)CC1 | n | u | u | n | n | n
Cn1cnc(NCc2ccccc2)c1[N+](=O)[O-] | n | n | n | n | n | n
CC1(C(=O)NCc2ccccc2)CCC(=O)N1C1CC1 (configuration not stated) | n | n | n | u | n | n
Cc1ccc(-c2nc(CN(C)Cc3cccc4cnccc34)c(C)o2)s1 | n | 20.6µM | u | n | n | n
Cc1ccc(-c2csc3nnc(SCC(=O)Nc4nsc(-c5ccccc5)n4)n23)cc1 | u | 23µM | 21µM | u | u | n
Clc1cccc(-c2cc3nc4c(c(NCc5ccco5)n3n2)CCCC4)c1 | n | 11µM | 21µM | u | 21µM | n
CCCCn1cc(S(=O)(=O)c2ccc(C)c(C)c2)c(=O)c2cc(F)c(N3CCN(C)CC3)cc21 | x | u | n | x | n | n
CCOC(=O)c1cc2c(=O)n3ccccc3nc2n(Cc2ccco2)c1=NC(=O)c1cc(C)cc(C)c1 | x | 1.2µM | 1.3µM | x | n | n
COc1ccc(-c2ccc(SCC(=O)NCc3ccc4c(c3)OCO4)nn2)cc1OC | u | 29µM | u | u | u | n
CN(CC(=O)Nc1ccc(F)cc1)C(=O)COC(=O)Cc1c(F)cccc1Cl | n | 6.5µM | n | n | n | n
Cc1sc(NC(=O)c2ccc(F)cc2)c(CN2CCCCCC2)c1C | n | 13µM | 13µM | n | u | n
CSc1ccccc1NC(=O)CN(c1ccccc1Br)S(C)(=O)=O | n | u | n | n | 14.6µM | n
O=C(CSc1nc(=O)n(CCN2CCOCC2)c2c1CCC2)Nc1ccccc1 | x | n | n | x | x | x
COc1cccc(N2C(=O)CC(N3CCN(S(=O)(=O)c4ccccc4[N+](=O)[O-])CC3)C2=O)c1 (configuration not stated) | n | n | n | n | u | n
CCCCN(CC)CCNC(=O)c1cc2c(C)nc3ccccc3c2o1 | n | 23µM | 16µM | n | n | n
SMILES | HT1080 IDH1KD tx | DT40 TDP1 no CPT | TDP1 cell CPT | HT1080NT lethal | KB-V1 cytotox | KB-3-1 cytotox
Cc1cc(NCCO)nc(-n2nc(C)cc2C)n1 | n | n | n | n | n | n
COc1cccc(CNc2nccn(-c3cc(C)cc(C)c3)c2=O)c1 | x | u | u | x | u | n
Cc1ccc(NCC(=O)Nc2cccc(S(=O)(=O)N(C)C)c2)cc1S(=O)(=O)N1CCCCCC1 | u | 7.31µM | 8.2µM | n | u | u
COc1ccc(C(C(=O)NCC2CCCO2)N(C(=O)CNC(=O)c2cccs2)c2ccc(C(C)=O)cc2)cc1OC (configuration not stated) | n | n | n | n | n | n
CCOC(=O)c1ccc(NC(=O)CN2C(=O)COc3ccc(Cl)cc32)cc1 | x | 16.4µM | 13µM | x | u | n
Cc1ccc(Nc2nc(-c3ccc(S(=O)(=O)N4CCOCC4)cc3)cs2)cc1 | u | u | u | u | u | n
COC(=O)Cn1c(=NC(=O)CN2C(=O)CCC2=O)sc2cc(S(N)(=O)=O)ccc21 | n | n | n | n | n | n
CCOC(=O)N1CCC(NC(=O)c2cnn(-c3ccc(OC)cc3)c2C2CCN(C(=O)OC(C)(C)C)CC2)CC1 | x | u | 18µM | x | n | n
COc1ccc(C(=O)Nc2ccc3oc(-c4cccnc4)nc3c2)cc1 | x | u | n | x | u | n
CSc1ccc(S(=O)(=O)Nc2c(C)n(C)n(-c3ccccc3)c2=O)cc1 | n | n | n | n | n | n
COc1cccc(C(=O)NCC2Cc3cccc(-c4nc(C)cnc4C)c3O2)c1OC (configuration not stated) | x | u | n[9.04 µM] | x | x | x
COc1ccc(OC)c(CCNC(=O)c2cnn(-c3ccccc3Cl)c2C2CCN(C(=O)OC(C)(C)C)CC2)c1 | x | 13µM | 18µM | x | n | n
COc1cc(S(=O)(=O)Nc2cccc(C)c2)ccc1NC(=O)c1cccnc1 | n | 15µM | u | n | 21µM | u
O=C1/C(=C\c2ccc(Cl)c(Cl)c2)CN(C(=O)CCN2CCOCC2)C/C1=C/c1ccc(Cl)c(Cl)c1 | 5.2µM | 0.82µM | 0.58µM | 5.2µM | u | 3.7µM
CCSc1ncc(Cl)c(C(=O)Nc2ccc(S(=O)(=O)N3CCC(C)CC3)cc2)n1 | x | 5.8µM | 14.6µM | x | n | u
CC(C(=O)O)c1ccc(/C=C2\CCCCC2=O)cc1 (configuration not stated) | x | n | n | x | x | x
C[C@H]1CN([C@@H](C)CO)S(=O)(=O)c2ccc(C#Cc3ccccn3)cc2O[C@@H]1CN(C)C(=O)C1CC1 | n | 16µM | u | u | n | n
O=C(Nc1ccccc1)c1nc[nH]c1C(=O)NCCCNC(=O)c1[nH]cnc1C(=O)Nc1ccccc1 | n | 15µM | u | n | n | n
COc1ccc(CNC(=O)CCCN2C(=O)CCn3nc(-c4cn(C)c5ccccc45)cc32)cc1 | x | u | n | x | n | n
CSc1ncc(Cl)c(C(=O)Nc2ccc(S(=O)(=O)N3CCC(C)CC3)cc2)n1 | x | 23.1µM | 23.1µM | x | n | u
Cc1ccc(NC(=O)CSc2ccccc2)cc1S(=O)(=O)N1CCCCC1 | n | u | 14.6µM | n | x | x
COc1ccc(NC(=O)COc2ccc(N(C)S(=O)(=O)c3ccc(Cl)cc3)cc2)cc1OC | n | 4.61µM | 7.31µM | n | 0.92µM | 20.6µM
